Reference: the supplement of paper PMC11417369
± gives the standard deviation of the averaged measurements. Whole data set: some 25,000 sequences, median “ln(normalized median fluorescence intensity)” near 8.6, cut for the highest 2% near 10. This is one part of a sample in which the highest values are shown more often than they occur.

system: PfAP2-EXP AP2 domain (GST-tagged); test: gcPBM binding intensity (ln(normalized median fluorescence intensity)); higher = stronger DNA binding
Procedure, shortened: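 In this array assay, P. falciparum DNA-binding domains with a GST tag, expressed in E. coli, were applied for 1 h to primer-extended double-stranded 36-bp intergenic genomic probes and negative controls on an Agilent 4 × 180k array. Bound protein was visualised with Alexa488 anti-GST antibody at 488 nm. Binding intensity is the highest Masliner-normalised natural-log median intensity across replicate spots of either probe orientation.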

Q: With “TATATATATATACATACATGCATATATATATATATA [TGCATGCA_site513]” as the sequence, how does the “gcPBM binding intensity (ln)” value read?
A: The value was 10.2 ± 0.54.

Q: Which “gcPBM binding intensity (ln)” value does the source give for “CGCAAAACAATGATACGTACATATATATATATATAT [XGTACX_site5883]” here?
A: The value was 10.3 ± 0.33.

Q: With “TAAGTTTTGTTCTTTTGTACATATAAGTATAGATCG [XGTACX_site4735]” as the sequence, how does the “gcPBM binding intensity (ln)” value read?
A: Its value is 8.48 ± 0.33.

Q: Which “gcPBM binding intensity (ln)” value does the source give for “TTTTTTATTCCATAATATAATATGTTTTGAAATTTG [GTGCAC_negctrl_site440]” here?
A: The value was 8.27 ± 0.33.

Q: With “TACATAAACTTTATAACACACACTTATATATATATA [CACACA_site1106]” as the sequence, how does the “gcPBM binding intensity (ln)” value read?
A: Its value is 9.86 ± 0.18.

Q: “TATATATATATATATACACACACACCCACCAAAGCG [CACACA_site7904]” was tested. Which “gcPBM binding intensity (ln)” value did it give?
A: The value was 10.3 ± 0.26.

Q: For “TATAATATATTTATATGTACTTATTTATTTATATAT [XGTACX_site6519]”, which “gcPBM binding intensity (ln)” value is on record?
A: The value was 8.39 ± 0.34.

Q: “AGATATATTTTTTAAATTTAAAAATTATAAAATTTA [CACACA_negctrl_site533]” was tested. Which “gcPBM binding intensity (ln)” value did it give?
A: Its value is 8.07 ± 0.42.

Q: For “TAAATTTGTGGGATTTCACACAGGTTTATTTACATT [CACACA_site5455]”, which “gcPBM binding intensity (ln)” value is on record?
A: Its value is 8.13 ± 0.45.

Q: How did the “gcPBM binding intensity (ln)” value turn out when “TACATAAAATATATCACACATATAATATATATATAT [CACACA_site5834]” was run?
A: Its value is 9.54 ± 0.16.

Q: How did the “gcPBM binding intensity (ln)” value turn out when “CTTACCAAAAGACACACACACACAAGATATATAAAT [CACACA_site6964]” was run?
A: Its value is 8.77 ± 0.56.

Q: Which “gcPBM binding intensity (ln)” value does the source give for “CATATGTATTTATTCACACATATATATATATATATA [CACACA_site4207]” here?
A: The value was 10.2 ± 0.4.

Q: How did the “gcPBM binding intensity (ln)” value turn out when “AAAACATACATATATACACACATATATATATATATA [CACACA_site1852]” was run?
A: The value was 10.2 ± 0.23.

Q: With “CAAGAAACAGTGATACGTACACATATATATATATAT [XGTACX_site3229]” as the sequence, how does the “gcPBM binding intensity (ln)” value read?
A: Its value is 10.2 ± 0.32.

Q: Which “gcPBM binding intensity (ln)” value does the source give for “TATTTATGTTCATATAAACACACGTAAAATTCAAGG [CACACA_site1538]” here?
A: Its value is 8.62 ± 0.39.

Q: For “TTAACCACTAAAAGTACACACATATATACCTATATA [CACACA_site6026]”, which “gcPBM binding intensity (ln)” value is on record?
A: The value was 8.45 ± 0.28.

Q: How did the “gcPBM binding intensity (ln)” value turn out when “ATATATATATATATATGTACATAAATATTTTAAAAT [XGTACX_site4980]” was run?
A: The value was 10.3 ± 0.4.

Q: With “GAAACGTTTTTGAGTAGTACACACACAATAAGGATG [XGTACX_site6809]” as the sequence, how does the “gcPBM binding intensity (ln)” value read?
A: The value was 9.02 ± 0.45.

Q: Which “gcPBM binding intensity (ln)” value does the source give for “TTCTCATCCTTACATACACACACATATATATATATA [CACACA_site7914]” here?
A: The value was 10.3 ± 0.11.

Q: For “GGAATATTAAAAAAATGTACAAAAAATAATATCCAT [XGTACX_site2596]”, which “gcPBM binding intensity (ln)” value is on record?
A: Its value is 8.97 ± 0.36.

Q: “AATCAATAAATAAAAACATGCATATATATATATATA [TGCATGCA_site438]” was tested. Which “gcPBM binding intensity (ln)” value did it give?
A: Its value is 10.3 ± 0.47.

Q: For “CCACTGTATGAATGCACACATTCATAGAATTGCTAT [CACACA_site2676]”, which “gcPBM binding intensity (ln)” value is on record?
A: Its value is 8.79 ± 0.28.

Q: With “TTATATTATACATACACACCCATATAATATGTTTTT [CACACA_site4636]” as the sequence, how does the “gcPBM binding intensity (ln)” value read?
A: The value was 8.73 ± 0.42.

Q: Which “gcPBM binding intensity (ln)” value does the source give for “TACACAAGCGGACACACACACATATATATATATATA [CACACA_site4832]” here?
A: Its value is 10.3 ± 0.13.

Q: With “GGTATACACAAGTATACACACATATATATATATATA [CACACA_site9063]” as the sequence, how does the “gcPBM binding intensity (ln)” value read?
A: Its value is 10.2 ± 0.22.

Q: Which “gcPBM binding intensity (ln)” value does the source give for “TATATTGCCCTTCACACACACACATATATATATATA [CACACA_site2492]” here?
A: The value was 10.2 ± 0.28.

Q: With “TATATATAGAAACACACACACATATATATATATATT [CACACA_site4115]” as the sequence, how does the “gcPBM binding intensity (ln)” value read?
A: Its value is 8.7 ± 0.37.

Q: How did the “gcPBM binding intensity (ln)” value turn out when “TAAATAAATACATACACACACATACATATATATATA [CACACA_site3129]” was run?
A: Its value is 9.86 ± 0.26.

Q: With “AATAAATAAGCAACATGTACATACAAATATATACAT [XGTACX_site8529]” as the sequence, how does the “gcPBM binding intensity (ln)” value read?
A: The value was 8.48 ± 0.35.

Q: With “GTTACATACATATACACACACATATATATATATATA [CACACA_site901]” as the sequence, how does the “gcPBM binding intensity (ln)” value read?
A: The value was 9.99 ± 0.35.

Q: “ATTTAAAATGGTTATACACACATAAAAGGGGAAATG [CACACA_site2649]” was tested. Which “gcPBM binding intensity (ln)” value did it give?
A: Its value is 8.95 ± 0.57.

Q: Which “gcPBM binding intensity (ln)” value does the source give for “GTTATAAATGCATATACACACATACGTACATACATA [CACACA_site7655]” here?
A: The value was 8.79 ± 0.23.

Q: With “AAAAAATGCGACATGTGTACACATATATATATATAT [XGTACX_site1679]” as the sequence, how does the “gcPBM binding intensity (ln)” value read?
A: Its value is 10.4 ± 0.11.

Q: With “TATGATTTTTATATATGTACGTATGGTGTTTTACAA [XGTACX_site6100]” as the sequence, how does the “gcPBM binding intensity (ln)” value read?
A: The value was 8.8 ± 0.42.

Q: “ATTATTGTTTATTGATTTTTGTTAAAATAGGAAATT [GTGCAC_negctrl_site181]” was tested. Which “gcPBM binding intensity (ln)” value did it give?
A: Its value is 8.37 ± 0.4.

Q: How did the “gcPBM binding intensity (ln)” value turn out when “TACAGACATACATACACACATACATATATATATATA [CACACA_site1940]” was run?
A: Its value is 10.1 ± 0.11.

Q: “ATACTAAAAATGAATGTACACATATATATATATATA [TGCATGCA_negctrl_site209]” was tested. Which “gcPBM binding intensity (ln)” value did it give?
A: Its value is 10.2 ± 0.33.

Q: How did the “gcPBM binding intensity (ln)” value turn out when “CATATAAATAAATATACATGCATACATACATATATA [TGCATGCA_site713]” was run?
A: Its value is 8.51 ± 0.23.

Q: “ATATATATATATATATGTACATAATTAATAGCATAT [XGTACX_site1428]” was tested. Which “gcPBM binding intensity (ln)” value did it give?
A: Its value is 10.2 ± 0.36.

Q: With “ATCTATATAATATATACACACAAATATACAAAAAAA [CACACA_site1013]” as the sequence, how does the “gcPBM binding intensity (ln)” value read?
A: Its value is 8.64 ± 0.56.

Q: With “ATATATATATATATAACACACGCAAAAAAATTAAAT [CACACA_site8395]” as the sequence, how does the “gcPBM binding intensity (ln)” value read?
A: The value was 10.2 ± 0.26.

Q: For “CCATATACAACCATACGTACATATATATATATATAT [XGTACX_site8193]”, which “gcPBM binding intensity (ln)” value is on record?
A: The value was 10.2 ± 0.2.

Q: For “TATATATATATATATATAATACGAATTTGTAGTACA [TGCATGCA_negctrl_site224]”, which “gcPBM binding intensity (ln)” value is on record?
A: Its value is 10.2 ± 0.16.

Q: Which “gcPBM binding intensity (ln)” value does the source give for “CAAAATAAAAAATTCACACACATATAAATATAAATA [CACACA_site7065]” here?
A: The value was 8.54 ± 0.24.
